Shown are actives, neighbours in structure and some others; about 3.5% of the full set was active somewhere.
Mtb UGM inh: inhibitors of M. tuberculosis UDP-galactopyranose mutase; P9WIQ1; purified UGM, fluorescence polarization probe displacement; inhibition, % at 10 µM; 320,000 compounds, 0.06% hits; in the data active means inhibition above about 10%, passing the limit was not always enough
Target sequence (P9WIQ1 whole entry, looked up): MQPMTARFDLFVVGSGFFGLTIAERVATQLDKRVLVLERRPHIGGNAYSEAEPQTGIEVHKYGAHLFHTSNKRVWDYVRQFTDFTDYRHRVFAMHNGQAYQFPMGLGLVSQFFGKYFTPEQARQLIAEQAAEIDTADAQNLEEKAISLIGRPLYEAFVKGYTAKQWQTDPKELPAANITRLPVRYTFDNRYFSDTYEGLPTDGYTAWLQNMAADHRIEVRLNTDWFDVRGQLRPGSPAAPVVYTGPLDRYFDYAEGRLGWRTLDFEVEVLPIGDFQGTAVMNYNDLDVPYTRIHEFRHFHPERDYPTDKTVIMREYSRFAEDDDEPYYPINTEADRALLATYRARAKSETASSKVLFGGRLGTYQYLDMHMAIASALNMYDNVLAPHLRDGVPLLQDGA
FadD28 binding: inhibitors of Mycobacterium tuberculosis FadD28 bisubstrate binding. FadD28 bisubstrate probe binding, fluorescence polarization. inhibition, % at 12.5 µM. 360,000 compounds, 0.22% hits. AID 588549; in the data active means inhibition above about 8.5%, passing the limit was not always enough
Mtb hypoxia inh: inhibitors of hypoxia-regulated fluorescent reporter in Mycobacterium tuberculosis | M. tuberculosis hypoxia-regulated fluorescent reporter, fluorescence | fluorescence inhibition, % (test concentration not listed) | 300,000 compounds, 0.1% hits | AID 1159583; in the data active means fluorescence inhibition mostly above about 23%, no sharp cut-off; inactive means mostly below about 17%
GDH-TPI counter-1: GDH-TPI coupled enzyme inhibition counter-screen; GDH-TPI coupled enzyme counterscreen, NADH absorbance; inhibition, % at 4.8 µM; 360,000 compounds, 1.2% hits; AID 588335; in the data active means inhibition above about 30%;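 further: 0% = DMSO wells and 100% = wells lacking the enzyme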
FBA Mtb inh: inhibits M. tuberculosis FBA enzyme; 360,000 compounds, 2.3% hits; inhibition, % at 1 µM; purified M. tuberculosis FBA, fluorescence read-out; AID 588726;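 further: 0% = vehicle and 100% = reference inhibitor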
Rv3671c inh: inhibits the M. tuberculosis serine protease Rv3671c. P9WHR9. inhibition, % at 5.96 µM. 320,000 compounds, 0.048% hits. AID 2606; in the data active means inhibition above about 38%;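 further: extracellular domain of Rv3671c used as enzyme; 0% = enzyme with DMSO and 100% = no enzyme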
Mtb FBA inh conf: confirmation of M. tuberculosis fructose-bisphosphate aldolase inhibitors. shares compounds with FBA Mtb inh. purified M. tuberculosis FBA, fluorescence read-out. inhibition, % at 1 µM. 5,600 compounds, 78% hits;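 further: 0% = vehicle wells and 100% = reference inhibitor wells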
GDH-TPI counter-2: inhibits GDH-TPI coupling enzymes, flagging Mtb FBA hits; shares compounds with FBA Mtb inh; GDH-TPI coupled enzyme counterscreen, fluorescence; inhibition, % at 1 µM; 5,600 compounds, 81% hits; in the data active means inhibition above about 10%
Numbers without * were called inactive. Unless noted, no stated cut-off is given here; in the data, active means inhibition above about 27%; inactive means the rest.

`Cc1c(C)c(C)c(CON=Cc2cccs2)c(C)c1C` gave Mtb hypoxia inh 1.
`CCC(NC(=O)Cc1c(C)c2c(cc(C)c3c(C)c(C)oc32)oc1=O)C(=O)O` (centres undefined) gave Mtb UGM inh -1, FadD28 binding -2, Mtb hypoxia inh 5, GDH-TPI counter-1 30, FBA Mtb inh 37*, Mtb FBA inh conf 193* and GDH-TPI counter-2 179*.
Screening COC(=O)Cc1c(C)c2ccc(OC(=O)c3ccccc3)cc2oc1=O returned Mtb UGM inh 0, FadD28 binding 0, Mtb hypoxia inh 2, GDH-TPI counter-1 8, FBA Mtb inh 79*, Rv3671c inh 0, Mtb FBA inh conf 99* and GDH-TPI counter-2 90*.
Screening CCOC(=O)N1CCC(N2C(=O)c3ccccc3C2Nc2ccc3c(c2)OCCO3)CC1 (centres undefined) returned Mtb UGM inh -1, FadD28 binding 1, GDH-TPI counter-1 -3, FBA Mtb inh 0 and Rv3671c inh 9.
Screening CNc1cnc(-c2ccsc2)cn1 returned FadD28 binding -3, GDH-TPI counter-1 9, FBA Mtb inh 88*, Mtb FBA inh conf 134* and GDH-TPI counter-2 110*.
Screening CC(C)=CC(=O)O[C@@H]1Cc2cc3ccc(=O)oc3cc2OC1(C)C returned Mtb UGM inh 0, FadD28 binding 1, Mtb hypoxia inh 1, GDH-TPI counter-1 19, FBA Mtb inh 34*, Rv3671c inh -5, Mtb FBA inh conf active and GDH-TPI counter-2 active.
Screening COc1cc(C=CC(=O)NCc2ccc3c(c2)cc(C)n3C)cc(OC)c1OC returned Mtb hypoxia inh -6.
Screening Cc1cc(=O)oc2cc(OCC(=O)Nc3ccc(S(=O)(=O)N(C)C)cc3)ccc12 returned Mtb UGM inh 0, FadD28 binding 2, Mtb hypoxia inh 11, GDH-TPI counter-1 5, FBA Mtb inh 29*, Rv3671c inh -16, Mtb FBA inh conf 101* and GDH-TPI counter-2 64*.
Screening COc1cccc(/C=C2\SC(=O)N(CC(=O)NCCCn3ccnc3)C2=O)c1 returned Mtb UGM inh 1, FadD28 binding -2, Mtb hypoxia inh 0, GDH-TPI counter-1 24, FBA Mtb inh 5 and Rv3671c inh 4.
For Cc1cc(N/N=C/c2ccc(N(C)C)cc2)c2ccccc2n1 the results were Mtb UGM inh 0, FadD28 binding 0, GDH-TPI counter-1 31*, FBA Mtb inh 28*, Rv3671c inh -3, Mtb FBA inh conf active and GDH-TPI counter-2 167*.
For C#CCOCCOCCOCCNc1nc(N2CCN(C(=O)C(Cc3cc4ccccc4[nH]3)n3cc(C(N)CC(C)C)nn3)CC2)nc(N2CCN(C(=O)C(CCC(=O)O)n3cc(C(N)C(C)CC)nn3)CC2)n1 (centres undefined) the results were Mtb hypoxia inh -1.
Cc1cc(C)cc(Oc2coc3cc(O)ccc3c2=O)c1 was read as Mtb UGM inh -2, FadD28 binding -3, Mtb hypoxia inh 6, GDH-TPI counter-1 1, FBA Mtb inh 24 and Rv3671c inh -12.
Cc1cc(N2CCOCC2)nc2ccc(NC(=O)CCC(=O)N3CCN(c4ccc(F)cc4)CC3)cc12 was read as Mtb UGM inh 1, FadD28 binding -2, Mtb hypoxia inh 0, GDH-TPI counter-1 14, FBA Mtb inh 63*, Rv3671c inh 0, Mtb FBA inh conf 84* and GDH-TPI counter-2 52*.
`Cc1c(O)ccc2c(CN3CCN(C/C=C/c4ccccc4)CC3)cc(=O)oc12` gave Mtb UGM inh -1, FadD28 binding -6, Mtb hypoxia inh -3, GDH-TPI counter-1 0, FBA Mtb inh 64*, Rv3671c inh 5, Mtb FBA inh conf 74* and GDH-TPI counter-2 56*.
CCc1cc2c3c(c(=O)oc2cc1OCC(=O)OC)CCCC3 was read as Mtb UGM inh 0, FadD28 binding -6, Mtb hypoxia inh 12, GDH-TPI counter-1 7, FBA Mtb inh 54*, Rv3671c inh -2, Mtb FBA inh conf 48* and GDH-TPI counter-2 31*.
COC(=O)c1cnc2ccccc2n1 was read as Mtb UGM inh 0, FadD28 binding -2, GDH-TPI counter-1 3, FBA Mtb inh -1 and Rv3671c inh -2.
`O=C(C1=CC(C2CCCCC2)CC(OCc2ccc(CO)cc2)O1)N1CCOCC1` (centres undefined) gave Mtb hypoxia inh 5.

Screens deposited in PubChem by several laboratories.
